In PubChem BioAssay (Tox21):
Several values for one entry are separate records, joined by “and”; a condition that tells them apart may be missing. Equal values may be shown once. Records with an inconclusive call do not appear. A call without a number means that no potency is given here. Activity calls are given as the source filed them. Unless noted, calls come from the whole dose curve; as a rule, active = well fitted curve in the direction sought with a large enough effect in the repeat runs; inconclusive = weak or mixed curves; inactive = no such curve, though single readings can be large; an effect the other way counts as inactive or inconclusive.

Tests used:
[1] = qHTS assay to identify small molecule antagonists of the estrogen receptor alpha (ER-alpha) signaling pathway using the BG1 cell line in the presence of 0.1 nM 17-beta-estradiol - cell viability counter screen (AID 1259241); note: nearly all actives have a fitted effect of over 40% in size; note: potency is the fitted concentration of half-maximal effect
Outline: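 Cytotoxicity counter-screen: live-cell protease activity measured by fluorescence (30 min reagent step) in the same wells. Cells were VM7Luc4E2 with endogenous ER-alpha and ERE-driven luciferase, treated 22 hr at 37C alongside 0.1 nM 17beta-estradiol final.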

[2] = qHTS assay to identify small molecule antagonists of the androgen receptor (AR) signaling pathway using the MDA cell line in the presence of 0.5 nM R1881 - cell viability counter screen (AID 1259242); note: nearly all actives have a fitted effect of over 45% in size; note: potency is the fitted concentration of half-maximal effect
Outline: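 Counter screen for cytotoxicity run in the same wells as the AR antagonist reporter screen: MDA-kb2 cells were treated 16 hr with test compounds and 0.5 nM R1881, then live-cell protease activity was measured by fluorescence.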

[3] = target: Androgen receptor (Homo sapiens) (UniProt P10275); experiment: qHTS assay to identify small molecule antagonists of the androgen receptor (AR) signaling pathway using the MDA cell line in the presence of 0.5 nM R1881 (AID 1259243); note: nearly all actives have a fitted effect of over 50% in size; note: potency is the fitted concentration of half-maximal effect
Chain of Androgen receptor (Homo sapiens) (P10275 whole entry, looked up): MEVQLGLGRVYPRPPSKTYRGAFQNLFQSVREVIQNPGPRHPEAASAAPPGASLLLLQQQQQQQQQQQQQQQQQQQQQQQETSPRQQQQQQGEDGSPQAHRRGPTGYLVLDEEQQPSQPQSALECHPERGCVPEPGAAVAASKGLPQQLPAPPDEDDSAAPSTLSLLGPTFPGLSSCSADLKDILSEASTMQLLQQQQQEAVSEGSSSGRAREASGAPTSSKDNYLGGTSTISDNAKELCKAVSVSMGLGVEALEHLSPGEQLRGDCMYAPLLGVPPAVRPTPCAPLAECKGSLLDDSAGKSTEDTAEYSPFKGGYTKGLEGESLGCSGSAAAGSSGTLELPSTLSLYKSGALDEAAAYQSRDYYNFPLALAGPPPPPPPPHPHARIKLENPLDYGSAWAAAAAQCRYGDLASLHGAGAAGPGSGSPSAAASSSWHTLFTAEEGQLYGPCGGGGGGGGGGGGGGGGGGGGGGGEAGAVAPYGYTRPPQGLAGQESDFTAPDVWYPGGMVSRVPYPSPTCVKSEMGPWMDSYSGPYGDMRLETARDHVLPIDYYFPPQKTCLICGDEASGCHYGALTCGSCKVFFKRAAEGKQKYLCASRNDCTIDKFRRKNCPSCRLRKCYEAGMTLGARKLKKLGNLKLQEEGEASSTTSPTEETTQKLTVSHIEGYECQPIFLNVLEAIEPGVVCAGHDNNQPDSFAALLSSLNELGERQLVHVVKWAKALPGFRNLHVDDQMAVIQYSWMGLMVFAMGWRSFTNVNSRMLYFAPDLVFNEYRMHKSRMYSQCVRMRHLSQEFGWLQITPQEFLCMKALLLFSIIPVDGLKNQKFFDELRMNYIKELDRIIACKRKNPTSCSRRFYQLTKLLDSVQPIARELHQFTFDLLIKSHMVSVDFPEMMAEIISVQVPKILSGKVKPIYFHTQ
Outline: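 Luciferase luminescence is the read-out: compounds are tested for suppressing 0.5 nM R1881-driven MMTV reporter activity in MDA-kb2 cells after 16 hr at 37C.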

[4] = target: Estrogen receptor (Homo sapiens) (UniProt P03372); experiment: qHTS assay to identify small molecule antagonists of the estrogen receptor alpha (ER-alpha) signaling pathway using the BG1 cell line in the presence of 0.1 nM 17-beta-estradiol (AID 1259244); note: nearly all actives have a fitted effect of over 50% in size; note: potency is the fitted concentration of half-maximal effect
Chain of Estrogen receptor (Homo sapiens) (P03372 whole entry, looked up): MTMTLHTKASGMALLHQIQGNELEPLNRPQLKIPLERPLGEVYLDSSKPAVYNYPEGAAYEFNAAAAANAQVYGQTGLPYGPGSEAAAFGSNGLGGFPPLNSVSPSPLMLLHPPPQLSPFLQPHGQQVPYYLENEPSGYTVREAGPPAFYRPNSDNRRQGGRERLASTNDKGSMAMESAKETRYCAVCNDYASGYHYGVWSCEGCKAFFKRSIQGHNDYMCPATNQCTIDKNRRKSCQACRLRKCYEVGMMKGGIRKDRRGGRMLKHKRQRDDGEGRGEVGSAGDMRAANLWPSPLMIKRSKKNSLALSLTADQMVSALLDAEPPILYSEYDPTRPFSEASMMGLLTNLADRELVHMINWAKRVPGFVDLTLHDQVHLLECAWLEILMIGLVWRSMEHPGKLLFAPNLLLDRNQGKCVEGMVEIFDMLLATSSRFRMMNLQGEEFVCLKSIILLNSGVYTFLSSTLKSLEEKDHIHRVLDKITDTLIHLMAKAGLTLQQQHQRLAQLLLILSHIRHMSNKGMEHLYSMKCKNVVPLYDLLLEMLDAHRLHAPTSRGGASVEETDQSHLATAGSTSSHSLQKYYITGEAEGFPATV
Outline: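 Cells: VM7Luc4E2, endogenous ER-alpha, 4x ERE-luc stable. Pre-culture 5 d, phenol red-free, charcoal-stripped FBS. Plated 24 h, compound + E2 0.1 nM final, 22 h 37C/5% CO2. Readout ONE-Glo luminescence.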

[5] = qHTS assay to identify small molecule HDAC inhibitors (AID 1259364); note: nearly all actives have a fitted effect of over 45% in size; note: potency is the fitted concentration of half-maximal effect
Outline: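 Luminescence from a cell-permeant luminogenic class I/II HDAC substrate reports endogenous deacetylase activity in intact HCT-116 cells treated with compounds for 2 h.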

[6] = qHTS assay to identify small molecule HDAC inhibitors - cell viability counter screen (AID 1259365); note: nearly all actives have a fitted effect of over 50% in size; note: potency is the fitted concentration of half-maximal effect
Outline: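 CellTiter-Glo luminescence (30 min, room temperature) reported viability after a 2 h compound exposure at 37 C. Cells: wild-type HCT-116, 1,500 per well, seeded the night before.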

[7] = qHTS assay to identify small molecule agonists of the sonic hedgehog signaling (Shh) pathway - cell viability counter screen (AID 1259366); note: nearly all actives have a fitted effect of over 50% in size; note: potency is the fitted concentration of half-maximal effect
Outline: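 Cytotoxicity counter screen: CellTiter-Fluor reagent added after 23 h compound exposure, then 1 h at 37C and fluorescence read. Cells were 3T3 Gli1-Luc, seeded 2,000 per well and dosed 4 h post-plating.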

[8] = qHTS assay to identify small molecule antagonists of the sonic hedgehog signaling (Shh) pathway - cell viability counter screen (AID 1259367); note: nearly all actives have a fitted effect of over 55% in size; note: potency is the fitted concentration of half-maximal effect
Outline: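 Seed 3T3 Gli1-Luc cells at 2,000 per well; incubate 4 hr; add compound in DMSO, then conditioned medium; incubate at 37C with 5% CO2; add CellTiter-Fluor after 23 hr; read fluorescence 1 hr later.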

[9] = qHTS assay to identify small molecule agonists of the sonic hedgehog signaling (Shh) pathway (AID 1259368; calls by dose curve; note: nearly all actives have a fitted effect of over 15% in size; note: potency is the fitted concentration of half-maximal effect)
Outline: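 3T3Gli1-Luc (NIH/3T3 clone, stable Gli1-Luc); 4 hr pre-incubation, then cpd in DMSO 24 hr, 37 C/5% CO2; luciferase reagent 30 min RT; luminescence.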

[10] = qHTS assay to identify small molecule antagonists of the sonic hedgehog signaling (Shh) pathway (AID 1259369; calls by dose curve; note: nearly all actives have a fitted effect of over 45% in size; note: potency is the fitted concentration of half-maximal effect)
Outline: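 3T3Gli1-Luc, conditioned-medium-stimulated, 24hr cpd, 37C/5% CO2; Gli1-driven firefly Luc luminescence after 30min RT with luciferase reagent. Cells plated 4hr before cpd.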

[11] = target: Estrogen receptor beta (Homo sapiens) (UniProt Q92731); experiment: qHTS assay to identify small molecule agonists of the estrogen receptor beta (ER-beta) signaling pathway (AID 1259377; active = well fitted activation curve with a large enough effect in the signal ratio in the repeat runs, not every such curve was filed as active; the % refers to the signal ratio; note: potency is the fitted concentration of half-maximal effect)
Chain of Estrogen receptor beta (Homo sapiens) (Q92731 whole entry, looked up): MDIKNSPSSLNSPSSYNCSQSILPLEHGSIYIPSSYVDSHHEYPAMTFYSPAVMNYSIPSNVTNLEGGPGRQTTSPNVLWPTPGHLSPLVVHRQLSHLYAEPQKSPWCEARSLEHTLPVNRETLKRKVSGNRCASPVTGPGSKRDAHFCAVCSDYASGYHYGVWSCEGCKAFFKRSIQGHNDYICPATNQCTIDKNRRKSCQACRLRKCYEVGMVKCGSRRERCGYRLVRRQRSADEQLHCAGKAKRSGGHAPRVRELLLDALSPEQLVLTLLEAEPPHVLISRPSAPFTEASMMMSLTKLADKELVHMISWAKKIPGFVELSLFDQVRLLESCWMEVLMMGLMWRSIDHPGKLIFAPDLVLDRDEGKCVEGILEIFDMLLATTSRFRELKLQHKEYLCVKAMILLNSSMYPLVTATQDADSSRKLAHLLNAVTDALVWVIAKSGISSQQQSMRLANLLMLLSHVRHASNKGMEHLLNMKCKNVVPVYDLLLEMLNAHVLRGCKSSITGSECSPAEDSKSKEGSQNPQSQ
Outline: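 Ratiometric beta-lactamase FRET read-out came after 2 h substrate loading at room temperature. It followed 16 h compound treatment at 37C of GripTite HEK293T cells carrying a UAS-bla reporter, plated in 2% charcoal-stripped FBS medium.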

[12] = target: Estrogen receptor beta (Homo sapiens) (UniProt Q92731); experiment: qHTS assay to identify small molecule antagonists of the estrogen receptor beta (ER-beta) signaling pathway (AID 1259378; active = well fitted inhibition curve with a large enough effect in the signal ratio in the repeat runs, not every such curve was filed as active; the % refers to the signal ratio; note: potency is the fitted concentration of half-maximal effect)
Outline: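 ER-beta-UAS-bla HEK293T cells in 2% charcoal-stripped FBS medium treated with compound plus 1nM final 17-beta-estradiol for 16 hr at 37C. Beta-lactamase reporter read by FRET substrate fluorescence after 2 hours at room temperature.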

[13] = qHTS assay to identify small molecule agonists of the androgen receptor (AR) signaling pathway in the presence of an antagonist - cell viability counter screen (AID 1259379); note: nearly all actives have a fitted effect of over 25% in size; note: potency is the fitted concentration of half-maximal effect
Outline: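 Cells: MDA-kb2 (MMTV-luc, AR and GR elements), 3,000/well, 5 hr settle. Added: nilutamide 3.0uM final, then compounds (15 conc.). Incubation: 16 hr, 37C, no CO2. Read-out: CellTiter-Fluor, 1 hr, fluorescence.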

[14] = qHTS assay to identify small molecule agonists of the estrogen receptor beta (ER-beta) signaling pathway - cell viability counter screen (AID 1259380); note: nearly all actives have a fitted effect of over 30% in size; note: potency is the fitted concentration of half-maximal effect
Outline: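 HEK293T ER-beta-UAS-bla; 2% CS-FBS; 6 hr pre-plate, 16 hr cpd at 37C/5% CO2; LiveBLAzer read first, then CellTiter-Glo 30 min RT, luminescence.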

[15] = target: Androgen receptor (Homo sapiens) (UniProt P10275); experiment: qHTS assay to identify small molecule agonists of the androgen receptor (AR) signaling pathway in the presence of an antagonist (AID 1259381; calls by dose curve; note: nearly all actives have a fitted effect of over 15% in size; note: potency is the fitted concentration of half-maximal effect)
Outline: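 MDA-kb2 cells, 3,000/well, rested 5hr at 37C/0% CO2 → nilutamide 3.0uM final or buffer → compounds, 15 conc. → 16hr at 37C → ONE-Glo, 30min RT → luminescence.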

[16] = qHTS assay to identify small molecule antagonists of the estrogen receptor beta (ER-beta) signaling pathway - cell viability counter screen (AID 1259382); note: nearly all actives have a fitted effect of over 55% in size; note: potency is the fitted concentration of half-maximal effect
Outline: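 Cells: ER-beta-UAS-bla HEK293T, 2,000/well, 2% CS-FBS, 6 hr settle. Cpd + E2 (1nM final), 16 hr, 37C/5% CO2. Bla FRET substrate 2 hr RT, then CellTiter-Glo 30 min RT, luminescence.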

[17] = target: Estrogen receptor (Homo sapiens) (UniProt P03372); experiment: qHTS assay to identify small molecule agonists of the estrogen receptor alpha (ER-alpha) signaling pathway in the presence of an antagonist (AID 1259383; calls by dose curve; note: top concentration of the series differs between compounds; nearly all actives have a fitted effect of over 15% in size)
Outline: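 VM7Luc4E2, endog. ER-alpha + 4×ERE-luc; charcoal-stripped FBS, phenol red-free, 5 d; 24hr plating; +10.0nM ICI-182,780 (final); cpds 15 conc, 22hr, 37C/5% CO2; ONE-Glo luminescence.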

[18] = qHTS assay to identify small molecule agonists or antagonists of the thyroid stimulating hormone receptor (TSHR) signaling pathway - wild type cell line counter screen (AID 1259384; calls by dose curve)
Outline: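 Wild-type Hek293 cells, 800/well, 18 h at 37C, then compound with Ro20-1724 for 30 min RT. cAMP by HTRF (cAMP-d2/anti-cAMP cryptate), 1 h RT, fluorescence read. 15 concentrations, triplicates.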

[19] = target: Thyrotropin receptor (Homo sapiens) (UniProt P16473); experiment: qHTS assay to identify small molecule antagonists of the thyroid stimulating hormone receptor (TSHR) signaling pathway (AID 1259385; calls by dose curve; note: nearly all actives have a fitted effect of over 20% in size; note: potency is the fitted concentration of half-maximal effect)
Chain of Thyrotropin receptor (Homo sapiens) (P16473 whole entry, looked up): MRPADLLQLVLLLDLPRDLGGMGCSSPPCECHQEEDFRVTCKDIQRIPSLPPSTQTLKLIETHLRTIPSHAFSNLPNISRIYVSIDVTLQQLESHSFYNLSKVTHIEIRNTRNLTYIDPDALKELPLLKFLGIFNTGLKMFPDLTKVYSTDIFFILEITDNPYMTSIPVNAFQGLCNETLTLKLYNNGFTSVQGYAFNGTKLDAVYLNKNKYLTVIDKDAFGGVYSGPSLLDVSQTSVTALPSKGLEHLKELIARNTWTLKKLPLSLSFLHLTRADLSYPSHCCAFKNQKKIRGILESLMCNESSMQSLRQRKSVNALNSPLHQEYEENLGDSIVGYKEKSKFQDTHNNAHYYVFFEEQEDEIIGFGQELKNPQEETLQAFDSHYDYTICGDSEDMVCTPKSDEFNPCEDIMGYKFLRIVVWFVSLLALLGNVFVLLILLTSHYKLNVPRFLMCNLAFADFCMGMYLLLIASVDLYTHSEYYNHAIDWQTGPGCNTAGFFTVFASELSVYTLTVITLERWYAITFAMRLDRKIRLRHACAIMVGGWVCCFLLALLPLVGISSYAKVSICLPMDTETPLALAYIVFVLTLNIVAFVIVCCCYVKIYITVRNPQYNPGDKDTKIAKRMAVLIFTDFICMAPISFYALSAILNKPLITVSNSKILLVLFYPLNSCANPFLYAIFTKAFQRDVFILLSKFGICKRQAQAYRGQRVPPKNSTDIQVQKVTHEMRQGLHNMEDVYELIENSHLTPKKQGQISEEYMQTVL
Outline: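 TSHR-HEK293 cells (800/well) plated 18 h, then compounds with Ro20-1724 and TSH at 1.5 ng/mL final, 30 min at room temperature. cAMP quantified by HTRF (cAMP-d2/anti-cAMP-cryptate, 1 h); 15 concentrations in triplicate.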

[20] = qHTS assay to identify small molecule phospholipidosis (PLD) inducers (AID 1259344; active = well fitted curve in the direction sought with a large enough effect; an effect the other way counts as inactive or inconclusive)
Outline: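 Quantitative HTS in HepG2: compound plus LipidTOX Red dye for 24 h, paraformaldehyde fixation with Hoechst 33342, widefield high-content imaging; amiodarone as positive and DMSO as negative control.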

SMILES | Potency [1] | Potency [2] | Potency [3] | Potency [4] | Potency [5] | Potency [6] | Potency [7] | Potency [8] | Potency [9] | Potency [10] | Potency [11] | Potency [12] | Potency [13] | Potency [14] | Potency [15] | Potency [16] | Potency [17] | outcome [18] | Potency [19] | Potency [20]
O=S1(=O)CC(Cl)(Cl)C(Cl)(Cl)C1 | 21.7 µM (active) | 21.7 µM (active) | 5.45 µM (active) | 21.7 µM (active) | inactive | 48.6 µM (active) | 1.37 µM (active) | 2.17 µM (active) | inactive | 0.344 µM (active) | inactive | 4.86 µM (active) | 21.7 µM (active) | 9.69 µM (active) | inactive | 9.69 µM (active) | inactive | inactive | 48.6 µM (active) | –
CC(C)(C)C1CCC(CC2=C(O)c3ccccc3C(=O)C2=O)CC1 (configuration not stated) | 29.8 µM (active) | 10.6 µM (active) | 8.41 µM (active) | 21.1 µM (active) | inactive | inactive | inactive | inactive | inactive | – | – | – | 13.3 µM (active) | – | inactive | – | inactive | inactive | – | –
[Cl][Bi]([Cl])([c]1ccccc1)([c]1ccccc1)[c]1ccccc1 | 12.1 µM (active) | 27.1 µM (active) | 13.6 µM (active) | 4.83 µM (active) | – | inactive | 0.108 µM (active) | 0.136 µM (active) | inactive | 0.0242 µM (active) | – | – | 60.8 µM (active) | 24.2 µM (active) | inactive | 8.58 µM (active) | – | – | inactive | –
O=C(c1ccc(O)cc1O)c1ccc(O)cc1O | inactive | inactive | 3.07 µM (active) and 3.06 µM (active) | inactive | – | inactive | inactive | – | inactive | 17.2 µM (active) and 24.3 µM (active) | 8.64 µM (active) and 7.7 µM (active) | – | inactive | inactive | – | inactive | – | inactive | inactive | –
Clc1ccc2nsnc2c1NC1=NCCN1 | inactive | inactive | inactive | inactive | inactive | inactive | inactive | inactive | inactive | inactive | inactive | inactive | inactive | inactive | inactive | – | inactive | inactive | inactive | inactive
CN(C)C(=O)C1(N2CCCCC2)CCN(CC[C@@]2(c3ccc(Cl)c(Cl)c3)CN(C(=O)c3ccccc3)CCO2)CC1 | 64.1 µM (active) | 50.9 µM (active) | 28.6 µM (active) | 57.1 µM (active) | inactive | inactive | 16.1 µM (active) | 50.9 µM (active) | inactive | 18.1 µM (active) | inactive | 16.1 µM (active) | 57.1 µM (active) | 36 µM (active) | inactive | 28.6 µM (active) | inactive | inactive | 64.1 µM (active) | –
CN(C)CCCOC1(Cc2ccccc2)CCCCCC1 | inactive | inactive | inactive | inactive | inactive | inactive | inactive | inactive | inactive | – | inactive | inactive | inactive | – | inactive | inactive | – | inactive | – | –
C=CC(=O)OCC(CO)(COC(=O)C=C)COC(=O)C=C | 15.4 µM (active) and 48.6 µM (active) | 10.9 µM (active) and 27.3 µM (active) | 5.46 µM (active) and 12.2 µM (active) | 13.7 µM (active) | inactive | – | 4.34 µM (active) and 10.9 µM (active) | 3.87 µM (active) and 8.63 µM (active) | inactive | 1.54 µM (active) and 3.86 µM (active) | – | – | – | 13.7 µM (active) and 19.3 µM (active) | inactive | 19.4 µM (active) and 19.3 µM (active) | inactive | inactive | inactive | –
Nc1ccc(N)c2ccccc12 | 19.3 µM (active) | 61.1 µM (active) | 19.3 µM (active) | 12.2 µM (active) | inactive | – | 61.1 µM (active) | 61.1 µM (active) | inactive | 12.2 µM (active) | – | – | 61.1 µM (active) | 24.3 µM (active) | inactive | 27.3 µM (active) | inactive | inactive | – | –
COc1ccc(C(=O)/C(Br)=C\C(=O)O)cc1 | inactive | inactive | 48.6 µM (active) | inactive | inactive | inactive | – | – | 17.2 µM (active) | 3.86 µM (active) | – | – | – | inactive | inactive | – | inactive | inactive | – | inactive
NNc1nc(-c2ccc([N+](=O)[O-])cc2)cs1 | 27.3 µM (active) | 54.5 µM (active) | 17.2 µM (active) | 48.6 µM (active) | 17.2 µM (active) | inactive | inactive | 48.6 µM (active) | inactive | – | inactive | inactive | 48.6 µM (active) | – | inactive | inactive | inactive | – | – | –
O=C1C=CC(=O)N1 | 55.9 µM (active) | 49.8 µM (active) | inactive | 55.9 µM (active) | inactive | – | 5.59 µM (active) | 7.04 µM (active) | inactive | 1.58 µM (active) | – | 28 µM (active) | 49.8 µM (active) | 55.9 µM (active) | 8.86 µM (active) | – | inactive | inactive | – | –
COC(=O)c1cc(Cl)ccc1OC | inactive | inactive | inactive | inactive | inactive | inactive | inactive | inactive | inactive | inactive | – | – | inactive | inactive | inactive | inactive | inactive | inactive | – | –
